# Source: PubChem BioAssay
# Records with an inconclusive call do not appear. Active and inactive are the calls of the source.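 How the source made its calls, unless noted: active means normalized viability below 100% at a tested concentration; inactive means the rest.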
# How the values were obtained:
# [1] = viability loss in pontine glioma line – cell-based, SU-DIPG-XVII, MIPE5.0, CellTiter-Glo, qHTS, dose response (AID 1347060; cut-off not given, nearly all actives have AC50 up to about 26 µM;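 on AC50: cells exposed to compound for 48 hours before viability readout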); conditions: CellTiter-Glo ATP luminescence
# [2] = viability loss in pontine glioma line – cell-based, SU-DIPG-XIII, MIPE4.0, CellTiter-Glo, qHTS, dose response (AID 1347061; cut-off not given, nearly all actives have AC50 up to about 37 µM;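 further: cells exposed to compound for 48 hours before readout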); conditions: CellTiter-Glo ATP luminescence
# [3] = viability loss in pontine glioma line – cell-based, JHH-DIPG-1, MIPE4.0, CellTiter-Glo, qHTS, dose response (AID 1347062; cut-off not given, nearly all actives have AC50 up to about 27 µM;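 on AC50: cells exposed to compound for two days before readout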); conditions: JHH-DIPG-1 viability, CellTiter-Glo ATP luminescence
# [4] = viability loss in pontine glioma line – cell-based, SU-DIPG-IV, MIPE4.0, CellTiter-Glo, qHTS, dose response (AID 1347063; cut-off not given, nearly all actives have AC50 up to about 30 µM;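 further: compound exposure lasted 48 hours before the viability readout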); conditions: CellTiter-Glo ATP luminescence
# [5] = viability loss in pontine glioma line – cell-based, SU-DIPG-XIII, MIPE5.0, CellTiter-Glo, qHTS, dose response (AID 1347064; cut-off not given, nearly all actives have AC50 up to about 23 µM;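 on AC50: cells exposed to compound for 48 hours before the viability read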); conditions: CellTiter-Glo ATP luminescence
# [6] = viability loss in pontine glioma line – cell-based, SU-DIPG-XXV, MIPE5.0, CellTiter-Glo, qHTS, dose response (AID 1347065; cut-off not given, nearly all actives have AC50 up to about 26 µM;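 further: cells exposed to compound for 48 hours before ATP readout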); conditions: CellTiter-Glo ATP luminescence
# [7] = growth inhibition of DIPG cells – cell-based, MIPE4.0 library, CellTiter-Glo luminescence, qHTS (AID 1347066; cut-off not given, nearly all actives have AC50 up to about 30 µM;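 further: cells exposed to compound for 48 hours before readout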); conditions: SU-DIPG-VI viability, CellTiter-Glo ATP luminescence
# [8] = JHH-DIPG-1 glioma cell viability, MIPE5.0 library, CellTiter-Glo luminescence, qHTS (AID 1347067; cut-off not given, nearly all actives have AC50 up to about 26 µM;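 further: cells exposed to compound for 48 hours before readout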); conditions: JHH-DIPG-1 glioma viability, CellTiter-Glo ATP luminescence
# [9] = growth inhibition of DIPG cells – cell-based, MIPE5.0 library, qHTS (AID 1347068; cut-off not given, nearly all actives have IC50 up to about 30 µM;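 on IC50: cells exposed to compound for 48 hours before viability readout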); conditions: SU-DIPG-XXV viability
# [10] = viability loss with induced miR-34 in A549 – imaging, A549 dox-inducible miR-34, nuclei and caspase counts, primary screen (AID 1347080;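 active means compounds whose cell count with miR-34 switched on is under 0.7 times the count with it off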); conditions: A549 miR-34 inducible, Hoechst nuclei count, 48 h
# [11] = MELAS cybrid and Rieske KO viability enhancers – cell-based, MELAS cybrids, Rieske KO mouse fibroblasts, CellTiter-Glo, primary screen (AID 1508586;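 active means mean z-score across replicates of 1.96 or higher in either the MELAS or the Rieske mutant cell line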;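 further: z relative to plate mean and SD of compound and empty wells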); conditions: low glucose
# [12] = compounds altering HSF1 focus formation in cells – imaging, Selleck Cancer Library (AID 1347162; in the data active means plate-normalised HSF1 focus index below about 0.46); conditions: human cells, HSF1 nuclear foci imaging, at 10 µM; SSMD: measured here: HSF1 foci SSMD mean; cell count: measured here: cell number; plate-normalised HSF1 focus index: stronger effect = lower value
# [13] = drug combination growth inhibition, ovarian cancer – cell-based, oncology-focused library, rucaparib conditional, profiling panel (AID 1508598); conditions: patient-derived ovarian cancer cells, CellTiter-Glo viability, 144 h, stronger effect = lower value
# [14] = stronger effect = lower value, cell number ratio, induced over uninduced
# [15] = measured here: relative caspase fold change +Dox/-Dox
# [16] = measured here: total cells with miR-34 induction, stronger effect = lower value
# [17] = measured here: total cells without miR-34 induction
# [18] = MELAS cybrid survival, CellTiter-Glo 48 h, stronger effect = higher value
# [19] = Rieske KO mouse fibroblast survival, CellTiter-Glo 72 h
# [20] = at 0.000305 µM, OCI-C5x cells, with rucaparib 10 µM, 100% = cells with rucaparib alone
# [21] = at 0.000305 µM, OCI-C5x cells, without rucaparib
# [22] = at 0.000305 µM, OCI-P5x cells, with rucaparib 20 µM, 100% = cells with rucaparib alone
# [23] = at 0.000305 µM, OCI-P5x cells, without rucaparib
# [24] = at 0.00122 µM, OCI-C5x cells, with rucaparib 10 µM, 100% = cells with rucaparib alone
# [25] = at 0.00122 µM, OCI-C5x cells, without rucaparib
# [26] = at 0.00122 µM, OCI-P5x cells, with rucaparib 20 µM, 100% = cells with rucaparib alone
# [27] = at 0.00122 µM, OCI-P5x cells, without rucaparib
# [28] = at 0.00488 µM, OCI-C5x cells, with rucaparib 10 µM, 100% = cells with rucaparib alone
# [29] = at 0.00488 µM, OCI-C5x cells, without rucaparib
# [30] = at 0.00488 µM, OCI-P5x cells, with rucaparib 20 µM, 100% = cells with rucaparib alone
# [31] = at 0.00488 µM, OCI-P5x cells, without rucaparib
# [32] = at 0.0195 µM, OCI-C5x cells, with rucaparib 10 µM, 100% = cells with rucaparib alone
# [33] = at 0.0195 µM, OCI-C5x cells, without rucaparib
# [34] = at 0.0195 µM, OCI-P5x cells, with rucaparib 20 µM, 100% = cells with rucaparib alone
# [35] = at 0.0195 µM, OCI-P5x cells, without rucaparib
# [36] = at 0.0781 µM, OCI-C5x cells, with rucaparib 10 µM, 100% = cells with rucaparib alone
# [37] = at 0.0781 µM, OCI-C5x cells, without rucaparib
# [38] = at 0.0781 µM, OCI-P5x cells, with rucaparib 20 µM, 100% = cells with rucaparib alone
# [39] = at 0.0781 µM, OCI-P5x cells, without rucaparib
# [40] = at 0.313 µM, OCI-C5x cells, with rucaparib 10 µM, 100% = cells with rucaparib alone
# [41] = at 0.313 µM, OCI-C5x cells, without rucaparib
# [42] = at 0.313 µM, OCI-P5x cells, with rucaparib 20 µM, 100% = cells with rucaparib alone
# [43] = at 0.313 µM, OCI-P5x cells, without rucaparib
# [44] = at 1.25 µM, OCI-C5x cells, with rucaparib 10 µM, 100% = cells with rucaparib alone
# [45] = at 1.25 µM, OCI-C5x cells, without rucaparib
# [46] = at 1.25 µM, OCI-P5x cells, with rucaparib 20 µM, 100% = cells with rucaparib alone
# [47] = at 1.25 µM, OCI-P5x cells, without rucaparib
# [48] = at 5 µM, OCI-C5x cells, with rucaparib 10 µM, 100% = cells with rucaparib alone
# [49] = at 5 µM, OCI-C5x cells, without rucaparib
# [50] = at 5 µM, OCI-P5x cells, with rucaparib 20 µM, 100% = cells with rucaparib alone
# [51] = at 5 µM, OCI-P5x cells, without rucaparib
compound,measurement,setting,value
O=C(Nc1c(Cl)cncc1Cl)c1ccc(OC(F)F)c(OCC2CC2)c1,outcome,[1],inactive
same,outcome,[2],inactive
same,outcome,[3],inactive
same,outcome,[4],inactive
same,outcome,[5],inactive
same,outcome,[6],inactive
same,outcome,[7],inactive
same,outcome,[8],inactive
same,outcome,[9],inactive
same,fold change,[10]; [14],0.886 (inactive)
same,fold change,[10]; [15],1.06
same,cell count,[10]; [16],8020
same,cell count,[10]; [17],9050
same,z-score,[11]; [18],-0.193 (inactive)
same,z-score,[11]; [19],-1.74
Cc1ccccc1C(C(=O)NC1CCCCC1)N(C(=O)Cn1ccnc1C)c1cccc(F)c1 (centres undefined),outcome,[1],inactive
same,outcome,[2],inactive
same,outcome,[3],inactive
same,outcome,[4],inactive
same,outcome,[5],inactive
same,outcome,[6],inactive
same,outcome,[7],inactive
same,outcome,[8],inactive
same,outcome,[9],inactive
same,fold change,[10]; [14],0.844 (inactive)
same,fold change,[10]; [15],0.447
same,cell count,[10]; [16],8020
same,cell count,[10]; [17],9500
same,z-score,[11]; [18],0.145 (inactive)
same,z-score,[11]; [19],0.11
CC[C@H](CC[C@@H](C)[C@H]1CC[C@H]2[C@@H]3CC=C4C[C@@H](O)CC[C@]4(C)[C@H]3CC[C@]12C)C(C)C,outcome,[1],inactive
same,outcome,[2],inactive
same,outcome,[3],inactive
same,outcome,[4],inactive
same,outcome,[5],inactive
same,outcome,[6],inactive
same,outcome,[7],inactive
same,outcome,[8],inactive
same,outcome,[9],inactive
same,fold change,[10]; [14],0.94 (inactive)
same,fold change,[10]; [15],0.534
same,cell count,[10]; [16],8770
same,cell count,[10]; [17],9330
Cc1ccc(C(=O)Nc2ccc(CN3CCN(C)CC3)c(C(F)(F)F)c2)cc1C#Cc1cnc2cccnn12,AC50,[1],590 nM (active)
same,AC50,[2],418 nM (active)
same,AC50,[3],6.62 µM (active)
same,AC50,[4],1.18 µM (active)
same,AC50,[5],661 nM (active)
same,AC50,[6],833 nM (active)
same,AC50,[7],8.33 µM (active)
same,AC50,[8],2.35 µM (active)
same,IC50,[9],2.95 µM (active)
same,fold change,[10]; [14],1.36 (inactive)
same,fold change,[10]; [15],1.05
same,cell count,[10]; [16],814
same,cell count,[10]; [17],597
same,SSMD,[12],1.5
same,cell count,[12],7680
same,plate-normalised HSF1 focus index,[12],1.09 (inactive)
same,z-score,[11]; [18],1.37 (inactive)
same,z-score,[11]; [19],-2.78
same,viability,[13]; [20],94.7% (active)
same,viability,[13]; [21],114% (inactive)
same,viability,[13]; [22],108% (inactive)
same,viability,[13]; [23],114% (inactive)
same,viability,[13]; [24],98% (active)
same,viability,[13]; [25],122% (inactive)
same,viability,[13]; [26],103% (inactive)
same,viability,[13]; [27],111% (inactive)
same,viability,[13]; [28],104% (inactive)
same,viability,[13]; [29],130% (inactive)
same,viability,[13]; [30],97% (active)
same,viability,[13]; [31],107% (inactive)
same,viability,[13]; [32],95.2% (active)
same,viability,[13]; [33],127% (inactive)
same,viability,[13]; [34],102% (inactive)
same,viability,[13]; [35],89.9% (active)
same,viability,[13]; [36],94.7% (active)
same,viability,[13]; [37],117% (inactive)
same,viability,[13]; [38],88.1% (active)
same,viability,[13]; [39],111% (inactive)
same,viability,[13]; [40],93.2% (active)
same,viability,[13]; [41],118% (inactive)
same,viability,[13]; [42],44.4% (active)
same,viability,[13]; [43],77.9% (active)
same,viability,[13]; [44],58.9% (active)
same,viability,[13]; [45],116% (inactive)
same,viability,[13]; [46],24.3% (active)
same,viability,[13]; [47],28.1% (active)
same,viability,[13]; [48],2.01% (active)
same,viability,[13]; [49],3.5% (active)
same,viability,[13]; [50],8.21% (active)
same,viability,[13]; [51],6.01% (active)
Cc1cc(N2CCOCC2)cc2[nH]c(-c3c(NC[C@@H](O)c4cccc(Cl)c4)cc[nH]c3=O)nc12,AC50,[1],742 nM (active)
same,AC50,[2],1480 nM (active)
same,AC50,[3],13.2 µM (active)
same,AC50,[4],7.43 µM (active)
same,AC50,[5],209 nM (active)
same,AC50,[6],263 nM (active)
same,AC50,[7],0.0526 µM (active)
same,AC50,[8],3.72 µM (active)
same,outcome,[9],inactive
same,viability,[13]; [20],117% (inactive)
same,viability,[13]; [21],119% (inactive)
same,viability,[13]; [22],135% (inactive)
same,viability,[13]; [23],99.5% (active)
same,viability,[13]; [24],126% (inactive)
same,viability,[13]; [25],114% (inactive)
same,viability,[13]; [26],133% (inactive)
same,viability,[13]; [27],97.6% (active)
same,viability,[13]; [28],123% (inactive)
same,viability,[13]; [29],109% (inactive)
same,viability,[13]; [30],130% (inactive)
same,viability,[13]; [31],98.9% (active)
same,viability,[13]; [32],119% (inactive)
same,viability,[13]; [33],118% (inactive)
same,viability,[13]; [34],133% (inactive)
same,viability,[13]; [35],96.1% (active)
same,viability,[13]; [36],126% (inactive)
same,viability,[13]; [37],123% (inactive)
same,viability,[13]; [38],118% (inactive)
same,viability,[13]; [39],83.6% (active)
same,viability,[13]; [40],123% (inactive)
same,viability,[13]; [41],123% (inactive)
same,viability,[13]; [42],79.9% (active)
same,viability,[13]; [43],66.6% (active)
same,viability,[13]; [44],133% (inactive)
same,viability,[13]; [45],126% (inactive)
same,viability,[13]; [46],41.4% (active)
same,viability,[13]; [47],53.5% (active)
same,viability,[13]; [48],37.3% (active)
same,viability,[13]; [49],80.4% (active)
same,viability,[13]; [50],0.53% (active)
same,viability,[13]; [51],12.5% (active)
